ADAM17 inh – ADAM17 inhibition, QFRET primary screen | P78536 | recombinant ADAM17, EDANS/DABCYL FRET peptide cleavage | inhibition, % at 6.95 µM | 0.83% of 370,000 active | AID 720648;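 active = inhibition above the mean of compounds lying between control limits plus 3 SD, set per campaign, cut at about 8.5% in these data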
proKLK7 act – activators of human kallikrein-7 zymogen; P49862; purified proKLK7, EDANS-DABCYL substrate fluorescence; 100% is mature enzyme control, 0% vehicle; activation, % at 7 µM; 0.9% of 370,000 active;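 active = activation above the mean of all tested compounds plus 3 SD, computed per campaign excluding outliers beyond control limits, cut at about 13% in these data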
Target sequence (P49862 whole entry, looked up): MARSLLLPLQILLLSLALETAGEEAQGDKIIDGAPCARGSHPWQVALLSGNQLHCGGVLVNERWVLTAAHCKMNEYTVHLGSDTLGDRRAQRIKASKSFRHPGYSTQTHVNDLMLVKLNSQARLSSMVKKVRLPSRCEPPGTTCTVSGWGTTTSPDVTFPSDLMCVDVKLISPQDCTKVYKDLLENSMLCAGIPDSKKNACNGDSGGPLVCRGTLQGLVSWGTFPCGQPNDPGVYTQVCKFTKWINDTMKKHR
PLCb3 inh – inhibitors of human phospholipase C beta3; 0.18% of 370,000 active; Q01970; Purified PLC-beta3, fluorogenic substrate, fluorescence; inhibition, % at 12.2 µM; AID 720704; in the data active = inhibition above about 11%
PLC-gamma1 inh – PLC-gamma1 (human) inhibition, primary screen | AID 720700 | P19174 | purified PLC-gamma1, fluorogenic substrate, fluorescence | inhibition, % at 12.2 µM | 0.84% of 370,000 active; in the data active = inhibition above about 9.5%
ADAM10 inh – ADAM10 inhibition, QFRET primary screen; O14672; recombinant ADAM10, EDANS/DABCYL FRET peptide cleavage, 3 h; inhibition, % at 7 µM; 0.62% of 370,000 active; AID 720582;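 active = inhibition above a per-campaign cutoff equal to the mean of compounds falling between control-based bounds plus 3 SD, cut at about 20% in these data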
sPLA2-III inh – Blocks human group III sPLA2 activity. Q9NZ20. QFRET BODIPY PC-A2 liposome hydrolysis, fluorescence. inhibition, % at 12.2 µM. 0.56% of 370,000 active. AID 743126;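 active = inhibition above mean plus 3 SD of compounds lying within the high and low control bounds, cut at about 19% in these data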
ADAM10 confirm – human ADAM10 inhibition, confirmation. ADAM10 QFRET peptide cleavage, EDANS fluorescence. inhibition, % at 6.95 µM. shares compounds with ADAM10 inh. 1% of 2,100 active. AID 743208;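 active = inhibition above about 20% chosen separately for each screening run, limit read from the data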
ADAM17 counter – ADAM17 inhibition, counter-screen for ADAM10 exosite hits. 0.5% of 2,100 active. ADAM17 QFRET peptide cleavage, EDANS fluorescence. AID 743214. inhibition, % at 6.95 µM. shares compounds with ADAM10 inh;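 active = mean triplicate inhibition above the solvent-only control wells' mean plus 3 SD, cut at about 12% in these data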
ADAM10 ctr – inhibits human ADAM10 in ADAM17 exosite counter-screen; shares compounds with ADAM17 inh; recombinant ADAM10, EDANS/DABCYL FRET peptide cleavage, 3 h; inhibition, % at 6.95 µM; 47% of 2,900 active;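 active = mean inhibition over the triplicate runs exceeds the activity threshold set in the earlier primary screen, cut at about 20% in these data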
ADAM17 confirm – human ADAM17 inhibition, confirmation; shares compounds with ADAM17 inh; recombinant ADAM17, EDANS/DABCYL QFRET peptide cleavage; inhibition, % at 6.95 µM; 65% of 2,900 active; AID 743257;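 active = mean inhibition across replicates above the hit cutoff set in the primary screen, cut at about 8.5% in these data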
Of the large screens only hits and unclear results are named; the others gave an inactive call (follow-up assays come after a bar, where shown). This is a sample that favours compounds with a hit; in the whole collection about 3.4% have one here.

Cc1onc(-c2c(F)cccc2Cl)c1C(=O)Nc1cc(S(=O)(=O)N2CCCCC2)ccc1O	ADAM17 inh 11.7, ADAM10 inh 27.2 | ADAM10 confirm inactive | ADAM17 counter inactive | ADAM10 ctr 40.0 | ADAM17 confirm 17.8
CC(=O)N/C(=C\c1ccccc1)C(=O)OCc1cc(C)ccc1C	none
CCCN(CC(=O)Nc1ccccc1C)C(=O)CCN1C(=O)c2cccc([N+](=O)[O-])c2C1=O	none
O=C(NCc1ccco1)c1ccc(F)c(S(=O)(=O)N2CCCCC2)c1	none
Cc1ccc(Cl)c(OCC(=O)Nc2ccccc2N2CCCCC2)c1	none
CC(C)(C)NC(=O)C(c1c[nH]c2ccccc12)N(C(=O)Cn1nnc(-c2ccc(F)cc2)n1)c1cccc(O)c1 (stereo unspecified)	ADAM17 inh 14, ADAM10 inh 28 | ADAM10 confirm inactive | ADAM17 counter inactive | ADAM10 ctr 32 | ADAM17 confirm 19
CCCN1C(=O)c2[nH]nc(-c3cc(Cl)c(C)cc3O)c2C1c1ccc(O)c(OC)c1 (stereo unspecified)	ADAM17 inh 11.7, ADAM10 inh 20.8 | ADAM10 confirm inactive | ADAM17 counter inactive | ADAM10 ctr 34.4 | ADAM17 confirm 18.9
CCOC(=O)c1ccc(NC(=S)NCCc2ccccc2)cc1	ADAM17 inh 11.1, ADAM10 inh 46.0 | ADAM10 confirm inactive | ADAM17 counter inactive | ADAM10 ctr 21.3 | ADAM17 confirm 10.6
COc1ccc(CNC(=O)C(C)n2ccc3cc(S(=O)(=O)N4CCCCCC4)ccc32)cc1 (stereo unspecified)	ADAM17 inh 12.2, ADAM10 inh 28.4 | ADAM10 confirm inactive | ADAM17 counter inactive | ADAM10 ctr 22.1 | ADAM17 confirm 15.6
CCOC(=O)n1c(O)c(N=NC(N)=S)c2cc(C)ccc21	none
CC(C)c1ccc(Nc2nc(NCc3ccco3)nc(N3CCOCC3)n2)cc1	ADAM17 inh 12, ADAM10 inh 31 | ADAM10 confirm inactive | ADAM17 counter inactive | ADAM10 ctr 23 | ADAM17 confirm 13
COC(=O)C1=CC[C@@H](NC(=O)OC(C)(C)C)[C@H](O)[C@H]1O[Si](C)(C)C(C)(C)C	ADAM17 inh 9.9, ADAM10 inh 21.8 (no result: proKLK7 act) | ADAM10 confirm inactive | ADAM17 counter inactive | ADAM10 ctr inactive | ADAM17 confirm inactive
COc1ccc(C(O)c2nc(-c3ccc4ccccc4c3)cs2)cc1 (stereo unspecified)	ADAM17 inh 20, ADAM10 inh 42 | ADAM10 confirm inactive | ADAM17 counter inactive | ADAM10 ctr 21 | ADAM17 confirm 14
C=CCN=C1NC(c2ccc(C(F)(F)F)cc2)C(C(=O)OC)=C(C)N1Cc1ccccc1C(F)(F)F (stereo unspecified)	none
COc1cccc(OC)c1C(=O)OCC(=O)Nc1ccc(OC(F)(F)F)cc1	ADAM17 inh 10, ADAM10 inh 27 | ADAM10 confirm inactive | ADAM17 counter inactive | ADAM10 ctr inactive | ADAM17 confirm inactive
CC(O)[C@H]1CNCCN1CC1(c2ccccc2)CC1 (stereo partly specified)	ADAM17 inh 11, ADAM10 inh 20 | ADAM10 confirm inactive | ADAM17 counter inactive | ADAM10 ctr inactive | ADAM17 confirm inactive
COc1ccccc1Cc1c(C2CCCCC2)nc2c(C)cc(Br)cn12	none

Screens deposited in PubChem by The Scripps Research Institute Molecular Screening Center.
